# Results as given in PubChem BioAssay (EPA / NIEHS).
# Several values for one entry are separate records, joined by “and”; a condition that tells them apart may be missing. Equal values may be shown once. Records with an inconclusive call do not appear. Where a structure was tested more than once in an assay, its records may differ in their call. Activity calls are given as the source filed them. Rule for the calls, unless noted: active = hit-call score of the fitted dose curve at least 0.9, where 1 is the maximum; inactive = score below 0.9.
# Assays:
# [1] = target: human RAR-related Orphan Receptor gamma (RORg), RORC (gene 6097) (UniProt P51449); test: ATG_RORg_TRANS: Attagene TRANS-FACTORIAL HepG2 Assay for human RAR-related Orphan Receptor gamma (RORg) (AID 2283011; active = hit-call score of the fitted dose curve at least 0.9, where 1 is the maximum)
# Method in brief: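 First, HepG2 liver cells were transfected with GAL4-UAS-driven reporter constructs and the RORg-Gal4 fusion. Next, they were treated with chemical for 24 h. Finally, reporter mRNA was quantified by RT-PCR and capillary electrophoresis, with upward activity fitted against DMSO.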
# [2] = target: Retinoic acid receptor RXR-alpha (Homo sapiens) (UniProt P19793); test: ATG_RXRa_TRANS: Attagene TRANS-FACTORIAL HepG2 Assay for human Retinoid X Receptor alpha (RXRa) (AID 2283012; active = hit-call score of the fitted dose curve at least 0.9, where 1 is the maximum)
# Method in brief: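 Chimeric NR-GAL4 trans-activation in HepG2, 24 h treatment; reporter transcripts quantified by fluorescence on capillary electrophoresis, analysed for upward change from DMSO.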
# [3] = target: human Thyroid Receptor alpha (THRa1), THRA (gene 7067) (UniProt P10827); test: ATG_THRa1_TRANS: Attagene TRANS-FACTORIAL HepG2 Assay for human Thyroid Receptor alpha (THRa1) (AID 2283014; active = hit-call score of the fitted dose curve at least 0.9, where 1 is the maximum)
# Method in brief: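 Reporter transcript induction, read by capillary electrophoresis of 6-FAM-labelled RT-PCR products, reflects activity of a transfected THRa1-Gal4 fusion in HepG2 liver cells. Cells were dosed for 24 h; activity was fitted in the positive direction against DMSO.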
# [4] = target: human Retinoid X Receptor beta (RXRb), RXRB (gene 6257) (UniProt P28702); test: ATG_RXRb_TRANS: Attagene TRANS-FACTORIAL HepG2 Assay for human Retinoid X Receptor beta (RXRb) (AID 2283013; active = hit-call score of the fitted dose curve at least 0.9, where 1 is the maximum)
# Method in brief: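 After a 24 h incubation with test chemical, transfected HepG2 cells carrying NR-Gal4 fusions and GAL4-UAS reporter transcription units yield RNA whose reporter cDNA is FAM-labelled, HpaI-cut and sized by capillary electrophoresis; increases over DMSO are scored.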
# [5] = read-out: E-selectin (Homo sapiens) (UniProt P16581); test: BSK_3C_Eselectin: BioMAP Diversity Plus: 3C Assay for Eselectin Biomarker Activity (AID 2283015); conditions: primary human endothelial cells (HUVEC); actives raise or lower the signal;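 note: cell surface E-selectin protein quantified by ELISA 24 h after dosing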
# Method in brief: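 ELISA read-out of E-selectin on endothelial monolayers after 24 h chemical treatment. Human umbilical vein primary cells served as the system, with DMSO defining baseline activity for bidirectional fitting.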
# [6] = read-out: Interleukin-1 alpha (IL1a), IL1A (gene 3552); test: BSK_BE3C_IL1a: BioMAP Diversity Plus: BE3C Assay for Interleukin-1 alpha (IL1a) Biomarker Activity (AID 2283016); conditions: primary human bronchial epithelial cells; actives raise or lower the signal
# Method in brief: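 Measured in human lung primary bronchial epithelial cells: IL-1a by ELISA at 24 h after dosing, with bidirectional fitting against DMSO.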
# [7] = read-out: Monocyte Chemoattractant Protein-1 (MCP1), CCL2 (gene 6347); test: BSK_3C_MCP1: BioMAP Diversity Plus: 3C Assay for Monocyte Chemoattractant Protein-1 (MCP1) Biomarker Activity (AID 2283017); conditions: primary human endothelial cells (HUVEC); actives raise or lower the signal
# Method in brief: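 ELISA read-out of MCP-1 from human umbilical vein endothelial cell cultures harvested 24 h post-dosing. Gain or loss of signal was fitted relative to DMSO.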
# [8] = read-out: Monocyte Chemoattractant Protein-1 (MCP1), CCL2 (gene 6347); test: BSK_4H_MCP1: BioMAP Diversity Plus: 4H Assay for Monocyte Chemoattractant Protein-1 (MCP1) Biomarker Activity (AID 2283018); conditions: primary human endothelial cells (HUVEC); actives raise or lower the signal
# Method in brief: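 Primary human umbilical vein endothelium is exposed to chemical for 24 h before MCP-1 is assayed by ELISA. Concentration-response fitted bidirectionally relative to DMSO.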
# [9] = read-out: Human Leukocyte Antigen - DR isotype (HLADR), HLA-DRA (gene 3122); test: BSK_3C_HLADR: BioMAP Diversity Plus: 3C Assay for Human Leukocyte Antigen - DR isotype (HLADR) Biomarker Activity (AID 2283019); conditions: primary human endothelial cells (HUVEC); actives raise or lower the signal;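 for outcome: ELISA of cell-surface HLA-DR on HUVEC 24 h after dosing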
# Method in brief: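 ELISA readout of surface HLA-DR on human umbilical vein endothelium, taken 24 h after chemical treatment. Gain- and loss-of-signal were both fitted relative to DMSO.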
# [10] = read-out: Interleukin-8 (IL8), CXCL8 (gene 3576); test: BSK_3C_IL8: BioMAP Diversity Plus: 3C Assay for Interleukin-8 (IL8) Biomarker Activity (AID 2283020); conditions: primary human endothelial cells (HUVEC); actives raise or lower the signal
# Method in brief: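 Using DMSO-treated wells as the baseline, bidirectional curve fitting was applied to ELISA-measured IL-8 from human umbilical vein endothelial cultures sampled 24 h after compound addition.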
# human Thyroid Receptor alpha (THRa1), THRA (gene 7067), sequence (P10827 whole entry, looked up, the tested form may be a part): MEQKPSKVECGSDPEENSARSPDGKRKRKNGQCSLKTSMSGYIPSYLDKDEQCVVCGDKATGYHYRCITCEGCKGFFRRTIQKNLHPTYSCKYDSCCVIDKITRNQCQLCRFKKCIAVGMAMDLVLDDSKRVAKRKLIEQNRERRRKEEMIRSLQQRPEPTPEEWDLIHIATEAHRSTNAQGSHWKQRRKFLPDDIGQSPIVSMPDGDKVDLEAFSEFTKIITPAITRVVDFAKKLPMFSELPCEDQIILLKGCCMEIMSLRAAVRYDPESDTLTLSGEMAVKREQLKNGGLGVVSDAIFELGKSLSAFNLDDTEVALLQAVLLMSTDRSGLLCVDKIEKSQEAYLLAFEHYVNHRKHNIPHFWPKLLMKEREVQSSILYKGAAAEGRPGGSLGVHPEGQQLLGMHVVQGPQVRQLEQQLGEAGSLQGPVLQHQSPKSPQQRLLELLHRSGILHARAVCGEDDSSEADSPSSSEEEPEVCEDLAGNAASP
# Retinoic acid receptor RXR-alpha (Homo sapiens), sequence (P19793 whole entry, looked up, the tested form may be a part): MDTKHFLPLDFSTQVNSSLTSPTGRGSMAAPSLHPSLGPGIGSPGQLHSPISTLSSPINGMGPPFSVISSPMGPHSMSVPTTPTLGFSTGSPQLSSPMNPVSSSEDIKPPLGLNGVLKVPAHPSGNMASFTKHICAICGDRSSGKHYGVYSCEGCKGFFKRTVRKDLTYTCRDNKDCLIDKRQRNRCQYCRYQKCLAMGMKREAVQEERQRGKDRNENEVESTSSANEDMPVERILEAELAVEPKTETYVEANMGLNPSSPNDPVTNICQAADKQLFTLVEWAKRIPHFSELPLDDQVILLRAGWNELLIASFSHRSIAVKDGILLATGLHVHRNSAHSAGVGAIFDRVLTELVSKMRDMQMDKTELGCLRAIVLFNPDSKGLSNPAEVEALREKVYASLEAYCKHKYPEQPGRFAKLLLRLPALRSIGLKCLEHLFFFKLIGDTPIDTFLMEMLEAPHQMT
# E-selectin (Homo sapiens), sequence (P16581 whole entry, looked up): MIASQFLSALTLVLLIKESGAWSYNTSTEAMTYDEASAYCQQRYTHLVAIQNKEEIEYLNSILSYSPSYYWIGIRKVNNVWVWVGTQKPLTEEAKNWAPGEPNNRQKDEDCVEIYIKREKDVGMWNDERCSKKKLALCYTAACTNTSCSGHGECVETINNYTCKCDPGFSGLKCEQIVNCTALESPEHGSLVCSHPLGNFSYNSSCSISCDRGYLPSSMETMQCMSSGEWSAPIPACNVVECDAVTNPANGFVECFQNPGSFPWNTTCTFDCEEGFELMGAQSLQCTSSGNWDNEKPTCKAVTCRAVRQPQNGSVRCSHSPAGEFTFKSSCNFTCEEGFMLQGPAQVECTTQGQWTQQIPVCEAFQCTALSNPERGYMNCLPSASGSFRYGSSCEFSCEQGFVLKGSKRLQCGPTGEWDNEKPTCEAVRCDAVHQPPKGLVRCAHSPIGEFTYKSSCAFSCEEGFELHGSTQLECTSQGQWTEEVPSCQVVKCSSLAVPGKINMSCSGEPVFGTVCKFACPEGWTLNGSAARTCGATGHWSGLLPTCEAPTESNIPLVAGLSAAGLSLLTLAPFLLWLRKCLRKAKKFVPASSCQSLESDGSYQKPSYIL
# human RAR-related Orphan Receptor gamma (RORg), RORC (gene 6097), sequence (P51449 whole entry, looked up, the tested form may be a part): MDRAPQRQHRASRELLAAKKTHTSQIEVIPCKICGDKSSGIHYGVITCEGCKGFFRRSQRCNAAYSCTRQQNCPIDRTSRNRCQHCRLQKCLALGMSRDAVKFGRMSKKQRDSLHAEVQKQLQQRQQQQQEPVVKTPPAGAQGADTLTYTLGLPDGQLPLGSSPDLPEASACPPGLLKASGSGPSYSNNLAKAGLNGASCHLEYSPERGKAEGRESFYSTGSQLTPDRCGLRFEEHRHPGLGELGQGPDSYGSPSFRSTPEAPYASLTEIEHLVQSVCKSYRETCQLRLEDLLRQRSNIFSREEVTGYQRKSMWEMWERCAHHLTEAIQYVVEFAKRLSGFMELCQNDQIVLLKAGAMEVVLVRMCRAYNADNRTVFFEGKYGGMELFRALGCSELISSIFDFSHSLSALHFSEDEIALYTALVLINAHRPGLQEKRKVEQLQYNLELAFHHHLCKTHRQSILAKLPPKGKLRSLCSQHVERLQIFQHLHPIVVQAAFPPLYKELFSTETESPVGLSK
# human Retinoid X Receptor beta (RXRb), RXRB (gene 6257), sequence (P28702 whole entry, looked up, the tested form may be a part): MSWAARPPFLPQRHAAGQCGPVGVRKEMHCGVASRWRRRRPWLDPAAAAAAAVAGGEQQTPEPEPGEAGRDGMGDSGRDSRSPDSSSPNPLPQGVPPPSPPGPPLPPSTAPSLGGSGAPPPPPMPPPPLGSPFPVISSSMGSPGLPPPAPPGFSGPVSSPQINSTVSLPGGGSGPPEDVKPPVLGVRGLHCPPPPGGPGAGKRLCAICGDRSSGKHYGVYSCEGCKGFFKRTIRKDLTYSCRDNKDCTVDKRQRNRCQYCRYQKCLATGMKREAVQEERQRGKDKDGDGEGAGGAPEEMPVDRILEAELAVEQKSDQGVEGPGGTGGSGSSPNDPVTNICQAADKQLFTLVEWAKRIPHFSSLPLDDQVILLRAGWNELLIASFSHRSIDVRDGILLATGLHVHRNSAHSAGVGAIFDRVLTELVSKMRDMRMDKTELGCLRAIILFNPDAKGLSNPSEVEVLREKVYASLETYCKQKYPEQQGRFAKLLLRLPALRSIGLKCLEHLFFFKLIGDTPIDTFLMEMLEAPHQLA
smiles,measurement,setting,value
CC(O)COc1ccccc1 (configuration not stated),outcome,[1],inactive
same,outcome,[2],inactive
same,outcome,[3],inactive
CCC1CO1 (configuration not stated),outcome,[1],inactive
same,outcome,[4],inactive
O=C(NO)c1ccccc1,outcome,[1],inactive
same,outcome,[2],inactive
same,outcome,[5],inactive
same,outcome,[6],inactive
same,outcome,[7],inactive
same,outcome,[8],inactive
same,outcome,[9],inactive
same,outcome,[10],inactive
C=CC(F)(F)C(F)(F)C(F)(F)C(F)(F)F,outcome,[2],inactive
CCOC(=O)c1nc(C(Cl)(Cl)Cl)n(-c2ccc(Cl)cc2Cl)n1,outcome,[2],inactive
COCC1CCC(CO)CC1 (configuration not stated),outcome,[1],inactive
same,outcome,[4],inactive
CNNCc1ccc(C(=O)NC(C)C)cc1,outcome,[2],inactive
same,outcome,[4],inactive
Cn1sccc1=O,outcome,[2],inactive
Cc1ccccc1OCC(=O)O,outcome,[1],inactive
same,outcome,[4],inactive
Oc1c(Cl)ccc(Cl)c1Cl,outcome,[2],inactive
Oc1c(Cl)cc(Cl)cc1Sc1cc(Cl)cc(Cl)c1O,outcome,[1],inactive
same,outcome,[2],inactive
same,outcome,[3],inactive
same,AC50,[6],7.68 µM (active) and 8.04 µM (active)
same,AC50,[7],36.2 µM (active) and 35.9 µM (active)
same,AC50,[8],9.13 µM (active) and 5.86 µM (active)
same,AC50,[9],15.5 µM (active) and 22.3 µM (active)
same,AC50,[10],36 µM (active) and 35.2 µM (active)
CCc1cccc(CC)c1N(COC)C(=O)CS(=O)(=O)O,outcome,[2],inactive
CCCCCCCCCCCCCCC,outcome,[1],inactive
same,outcome,[4],inactive
same,outcome,[6],inactive
same,outcome,[7],inactive
same,outcome,[8],inactive
same,outcome,[9],inactive
same,outcome,[10],inactive
CCCCc1ccc2ccccc2c1S(=O)(=O)O,outcome,[1],inactive
same,AC50,[4],77.1 µM (active)
FCOC(C(F)(F)F)C(F)(F)F,outcome,[2],inactive
NNC(=O)CCCCC(=O)NN,outcome,[2],inactive
c1cc2cccc3c4cccc5cccc(c(c1)c23)c54,outcome,[1],inactive
same,outcome,[4],inactive
same,outcome,[3],inactive
O=C(c1ccccc1)c1ccccc1,outcome,[1],inactive
same,outcome,[6],inactive
same,outcome,[7],inactive
same,outcome,[8],inactive
same,outcome,[9],inactive
same,outcome,[10],inactive
O=C1NS(=O)(=O)c2ccccc21,outcome,[1],inactive
same,outcome,[4],inactive
same,outcome,[6],inactive
same,outcome,[7],inactive
same,outcome,[8],inactive
same,outcome,[9],inactive
same,outcome,[10],inactive
CCOCCOCC,outcome,[1],inactive
same,outcome,[3],inactive
CCCCCCCCCCCC(=O)NCCCN(C)C,outcome,[2],inactive
CCOC(C)=O,outcome,[1],inactive
same,AC50,[4],26.6 µM (active)
same,outcome,[4],inactive
Oc1cc2ccccc2cc1O,outcome,[1],inactive
same,outcome,[2],inactive
same,outcome,[3],inactive
same,outcome,[5],inactive
same,outcome,[6],inactive
same,outcome,[7],inactive
same,outcome,[8],inactive
same,outcome,[9],inactive
same,outcome,[10],inactive
CCc1cccc(CC)c1NC(=O)C(=O)O,outcome,[1],inactive
same,outcome,[3],inactive
CCCCCCCCCCCC[N+](C)(C)CCCCCCCCCCCC,outcome,[2],inactive
CC(=O)Nc1ccc(O)cc1,outcome,[1],inactive
same,outcome,[2],inactive
same,outcome,[6],inactive
same,outcome,[7],inactive
same,outcome,[8],inactive
same,outcome,[9],inactive
same,outcome,[10],inactive
C=CC(=C)CC/C=C(\C)CCC=C(C)C,outcome,[1],inactive
same,outcome,[6],inactive
same,outcome,[7],inactive
same,outcome,[8],inactive
same,outcome,[9],inactive
same,outcome,[10],inactive
FC(F)(F)N1C(F)(F)C(F)(F)OC(F)(F)C1(F)F,outcome,[1],inactive
same,outcome,[4],inactive
NNc1nc(-c2ccc([N+](=O)[O-])cc2)cs1,outcome,[2],inactive
CCN(CCC#N)c1ccccc1,outcome,[2],inactive
same,outcome,[4],inactive
FC(F)(F)C1(F)C(F)(F)C(F)(F)C(F)(F)C(F)(C(F)(F)F)C1(F)F (configuration not stated),outcome,[2],inactive
COC(=O)CC(C(C)=O)C(=O)OC (configuration not stated),outcome,[1],inactive
same,outcome,[3],inactive
CCCCCCC(C)(C)C(=O)O,outcome,[1],inactive
same,outcome,[4],inactive
O=P(O)(O)CCC(F)(F)C(F)(F)C(F)(F)C(F)(F)C(F)(F)C(F)(F)F,outcome,[1],inactive
same,outcome,[2],inactive
same,outcome,[3],inactive
same,outcome,[6],inactive
same,outcome,[7],inactive
same,outcome,[8],inactive
same,outcome,[9],inactive
same,outcome,[10],inactive
O=C(C=C(O)C(F)(F)F)C(F)(F)F,outcome,[2],inactive
CCCCCCCCCC=CCC1CC(=O)OC1=O (configuration not stated),outcome,[1],inactive
same,outcome,[4],inactive
c1ccc(CNc2ncnc3c2ncn3C2CCCCO2)cc1 (configuration not stated),outcome,[2],inactive
same,outcome,[4],inactive
O=C1c2ccc(O)c(O)c2C(=O)c2c(O)ccc(O)c21,outcome,[5],inactive
CCOC(=O)CN[C@@H](C(=O)N1CC[C@H]1C(=O)NCc1ccc(/C(N)=N/O)cc1)C1CCCCC1,outcome,[5],inactive
CCCCCCCCCCCCOC(=O)c1cc(O)c(O)c(O)c1,outcome,[2],inactive
same,outcome,[3],inactive
O=C(CCCN1CCC(O)(c2ccc(Cl)cc2)CC1)c1ccc(F)cc1,outcome,[4],inactive
same,outcome,[3],inactive
same,outcome,[6],inactive
same,outcome,[7],inactive
same,outcome,[8],inactive
same,outcome,[9],inactive
same,AC50,[10],9.25 µM (active)
CCC(=O)C=Cc1ccc(OC)cc1,outcome,[2],inactive
same,outcome,[3],inactive
CS(=O)(=O)c1ccc([C@@H](CC2CCCC2)C(=O)Nc2cnccn2)cc1Cl,outcome,[2],inactive
same,outcome,[4],inactive
same,outcome,[6],inactive
same,outcome,[7],inactive
same,outcome,[8],inactive
same,outcome,[9],inactive
same,outcome,[10],inactive
CCCCC(CC)C(=O)O (configuration not stated),outcome,[2],inactive
same,outcome,[4],inactive
same,outcome,[6],inactive
same,outcome,[7],inactive
same,outcome,[8],inactive
same,outcome,[9],inactive
same,outcome,[10],inactive
C=COC(=O)C(C)(C)CCCCCC,outcome,[2],inactive
same,AC50,[4],62 µM (active)
same,AC50,[6],34.9 µM (active)
same,AC50,[7],31.3 µM (active)
same,AC50,[8],20 µM (active)
same,AC50,[9],33.6 µM (active)
same,AC50,[10],30.2 µM (active)
